Mcl1-Bid inh – disrupts binding of human Mcl-1 to Bid peptide | 220,000 tested, 0.97% active | TR-FRET Mcl-1/Bid-Dy647 peptide binding, 1536-well | inhibition, % at 21.7 µM;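 active = compounds that cut the binding signal by more than half at the single screening dose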;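 note: His-tagged Mcl-1 with europium anti-His antibody binding Bid BH3 peptide; 0% = Mcl-1 plus peptide wells and 100% = peptide-only wells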
Target sequence (Q07820 whole entry, looked up): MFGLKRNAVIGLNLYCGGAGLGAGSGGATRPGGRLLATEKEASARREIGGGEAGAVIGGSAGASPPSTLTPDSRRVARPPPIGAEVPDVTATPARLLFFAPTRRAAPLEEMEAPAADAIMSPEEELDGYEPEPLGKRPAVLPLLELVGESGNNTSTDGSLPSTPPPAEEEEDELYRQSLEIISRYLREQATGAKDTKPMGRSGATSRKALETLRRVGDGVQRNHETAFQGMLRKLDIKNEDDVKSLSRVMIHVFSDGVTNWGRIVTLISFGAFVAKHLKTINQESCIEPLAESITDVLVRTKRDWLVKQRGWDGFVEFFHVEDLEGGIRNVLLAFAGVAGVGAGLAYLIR
MCL1-BIM inh – inhibitors of human MCL1 binding to BIM-BH3 peptide; GST-MCL1 / FITC-Bim-BH3 fluorescence polarization; inhibition, % at 10.9 µM; 320,000 tested, 0.68% active; AID 2057;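 active = inhibition above the mean inhibition of all tested compounds plus 3 SD, set per campaign, cut at about 40% in these data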;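 note: 0% = DMSO wells and 100% = unlabeled Bim-BH3 peptide control; higher means more loss of mP so more displacement of Bim peptide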
Mcl-1 Bim block – inhibitors of Bim-Mcl-1 interaction, human; AID 1009; inhibition, % at 10 µM; 190,000 tested, 0.1% active; Bead-based flow cytometry, Bim peptide-Mcl-1 binding; in the data active = inhibition above about 40%;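 note: 0% = no compound tracer wells and 100% = peptide blocker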
Bcl-xL primary – Bcl-xL (human) inhibition | Q07817 | GST-Bcl-xL / FITC-Bim BH3 peptide fluorescence polarization | inhibition, % at 10.9 µM | 320,000 tested, 0.7% active | AID 2129;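 active = inhibition above the mean of all tested compounds plus 3 SD, cutoff set per campaign, cut at about 30% in these data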;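 note: 0% = DMSO wells and 100% = unlabeled Bim-BH3 peptide competitor; inhibitors lower millipolarization by displacing the labeled peptide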
Target sequence (Q07817 whole entry, looked up): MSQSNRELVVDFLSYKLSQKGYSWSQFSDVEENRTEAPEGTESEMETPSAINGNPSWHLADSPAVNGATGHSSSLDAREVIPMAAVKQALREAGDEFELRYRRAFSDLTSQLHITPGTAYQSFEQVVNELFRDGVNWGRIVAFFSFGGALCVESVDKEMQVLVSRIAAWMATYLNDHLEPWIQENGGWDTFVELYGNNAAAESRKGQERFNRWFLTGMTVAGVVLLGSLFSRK
Mcl1 Noxa PPI – disrupts binding of human Mcl-1 to Noxa peptide; Q07820; TR-FRET Mcl-1/Noxa peptide binding, 2 h; inhibition, % at 21.7 µM; 220,000 tested, 1.5% active;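 active = compounds that cut the protein-peptide binding signal by more than 50% relative to plate controls in a single-dose test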;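 note: His-tagged Mcl-1 with rhodamine Noxa BH3 peptide and terbium anti-His antibody; 0% = Mcl-1 plus Noxa peptide wells and 100% = peptide-only wells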
GLD-1 RNA inh – GLD-1-TGE RNA interaction inhibition (C. elegans); purified GLD-1 + fluorescein TGE RNA, fluorescence polarization; inhibition, % at 5.96 µM; 320,000 tested, 0.44% active; AID 2280;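 active = percent inhibition above a per-plate cutoff, the plate mean of test compounds plus 3 SD, cut at about 30% in these data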;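 note: 0% = DMSO wells with GLD-1 and probe and 100% = wells lacking GLD-1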
Numbers without * were called inactive; x = no result given. Only some compounds are listed: those with a hit (about 2.3% of all), similar ones and a draw of the others.

SMILES	Mcl1-Bid inh	MCL1-BIM inh	Mcl-1 Bim block	Bcl-xL primary	Mcl1 Noxa PPI	GLD-1 RNA inh
Nc1c(C(=O)Nc2nccs2)sc2nc(-c3cccs3)cc(C(F)(F)F)c12	31.8	33.4	-3.0	31.4*	32.5	19.5
CCOC(=O)c1sc2nc3c(SCCC#N)cc(C(=O)c4cc(F)ccc4O)cn3c(=O)c2c1C	6.3	-15.3	-4.0	-2.5	27.0	-4.3
COCCCN(C(=O)CC1OC(=O)c2ccccc21)c1c(N)n(Cc2ccccc2)c(=O)[nH]c1=O (stereo not drawn)	x	-18.3	x	-6.9	x	-1.8
NC(=O)c1ccsc1NC(=O)COc1ccccc1	-3.8	43.3*	0.0	47.4*	29.1	14.7
COC(=O)c1ccc(COc2ccc(/C=N/Nc3cccc(C(=O)O)c3)cc2)cc1	-16.1	8.3	x	10.3	37.1	-2.0
C=C(C)C(=O)Nc1ccc2c(c1)OCCOCCOCCO2	-33.9	-3.2	x	0.8	52.5*	6.4
CN1C(=O)/C(=C/c2cc(N=Nc3ccccc3)ccc2O)SC1=S	6.8	7.0	-4.0	2.6	53.8*	4.5
CC(C)C1Nc2ccc(S(N)(=O)=O)cc2C2C=CCC21 (stereo not drawn)	-39.2	20.2	0.0	19.9	41.5	10.8
CSc1nc(C)cc(OCC(=O)n2nc(C)cc2C)n1	99.2*	-0.7	1.0	0.5	8.9	-2.9
CCO[C@H]1OC(C(N)=O)=C[C@@H](c2ccccc2)[C@@H]1CCCO	51.2*	2.0	-1.0	6.0	-14.6	5.8
Cn1ncc([N+](=O)[O-])c1C(=O)Nc1cccc(Cl)c1	x	7.4	x	0.4	x	6.5
COc1ccc(-n2c(N)c(C(=O)NCc3ccco3)c3nc4ccccc4nc32)cc1	-11.5	-6.3	3.0	1.5	57.9*	4.4
CCOC(=O)C(NC(=O)C1C(C)N1S(=O)(=O)c1ccc(C)cc1)C(=O)OCC (stereo not drawn)	x	8.9	x	2.7	x	4.8
CCN(CCNC(=O)CN1CCN(Cc2ccc(Cl)cc2)C1=O)c1ccccc1	87.4*	1.1	0.0	2.1	-20.4	-11.0
O=C(COC(=O)c1ccccc1O)Nc1ncc(Cl)cc1Cl	-73.5	40.3*	0.0	35.6*	43.6	9.6
COc1cc(NS(=O)(=O)c2ccc(NC(=O)Cc3ccccc3)cc2)nc(OC)n1	x	14.1	x	5.8	x	3.6
O=C(NCCCn1ccnc1)C1CCN(S(=O)(=O)c2cc([N+](=O)[O-])ccc2Cl)CC1	x	x	x	x	x	2.4
CC(/C=C1\SC(=S)N(CCCC(=O)Nc2ccc(C(=O)O)c(O)c2)C1=O)=C\c1ccccc1	94.0*	8.2	-4.0	5.4	111.2*	2.5
CCOC(=O)c1sc(NC(=O)CSc2nc(C)cc(C)c2C#N)c(C#N)c1C	65.9*	0.9	0.0	2.8	-60.0	-1.5
COc1ccc(CCNc2nc(-c3sc(N)nc3C)cs2)cc1OC	-34.4	5.7	-4.0	7.2	20.5	-10.7
Cc1cc(C)c(S(=O)(=O)/N=C2\C=C(NS(=O)(=O)c3ccccc3)C(=O)c3ccccc32)c(C)c1	x	12.2	x	0.8	x	4.3
COc1ccccc1CNc1nc(-c2cc(C)n(C)c2C)cs1	64.5*	x	10.0	x	89.6*	x
C[C@H](CO)N1C[C@H](C)[C@@H](CN(C)C(=O)NC2CCCCC2)Oc2c(NS(=O)(=O)c3ccc(F)cc3)cccc2C1=O	x	x	x	x	x	2.5
COc1cccc(N2CCN(C3CC(=O)N(c4ccc(Cl)c(Cl)c4)C3=O)CC2)c1 (stereo not drawn)	58.9*	7.6	-1.0	1.6	12.1	5.9
CCOc1ccccc1NC(=O)COC(=O)C1CCC(=O)N1 (stereo not drawn)	x	x	x	x	x	-2.5
SMILES	Mcl1-Bid inh	MCL1-BIM inh	Mcl-1 Bim block	Bcl-xL primary	Mcl1 Noxa PPI	GLD-1 RNA inh
COc1cccc(C(Nc2ccccn2)c2oc(CO)cc(=O)c2O)c1 (stereo not drawn)	27.5	26.3	0.0	12.9	74.2*	-0.5
Cc1c(NC(=O)C(C)N2C(=O)NC3(CCC(C)CC3)C2=O)c(=O)n(-c2ccccc2)n1C (stereo not drawn)	-4.1	-0.4	-1.0	3.0	1.7	2.9
Cc1ccc2c(c1)c1c(n2CC(O)Cn2nc(C)c(Br)c2C)C(=O)CCC1 (stereo not drawn)	-7.8	-4.1	3.0	1.4	9.3	-5.2
Cc1ccc(NC(=O)CSc2nc3ccccc3c(=O)n2CCCN2CCCCC2)cc1Cl	-1.9	1.6	41.0*	1.9	-12.3	-8.9
C/C(=N\NC(=O)c1cc(C)oc1C)c1ccc2ccccc2c1	x	1.6	x	0.2	x	-4.6
CCN1CCN(Cc2c(O)ccc3c2O/C(=C\C=C\c2ccccc2)C3=O)CC1	-26.0	16.1	-1.0	24.6	23.5	2.5
Cc1cccc(C)c1-n1cccc1/C=C1\SC(=S)N(c2cccc(C(=O)O)c2)C1=O	51.7*	1.3	16.0	13.7	51.3*	-14.1
Cc1nnc(-c2cccc(Br)c2)c2cn(-c3ccccc3)nc12	0.8	-3.3	0.0	3.6	21.1	2.9
COc1ccc(CNCC(=O)Nc2sccc2C#N)cc1	28.2	-0.8	-4.0	-2.1	52.6*	-2.0
CCC(=O)Nc1ccc(/C(C)=N\NC(=O)c2ccc(C)s2)cc1	-8.9	3.0	0.0	0.3	-5.2	-6.2
CCOc1ccc(NCc2cccn2-c2nnc(N3CCC(C(=O)NCCCN4CC(C)CC(C)C4)CC3)s2)cc1 (stereo not drawn)	x	-1.2	x	-5.5	x	7.6
Cn1cc(CN2C[C@]3(C)C[C@H]2CC(C)(C)C3)c(-c2ccc3c(c2)OCCO3)n1	-19.6	12.1	50.0*	8.4	11.2	-3.8
CCC(=O)Nc1cc(C)c(NC(=O)CCc2ccccc2)cn1	-22.9	43.7*	1.0	48.9*	-10.9	36.8*
CCOC(=O)c1ccc2c(c1)C1C=CCC1C(C(=O)OCC)N2 (stereo not drawn)	x	22.2	x	25.0	x	-0.4
C=CC(=O)N1CCCC(Nc2nc(Nc3ccc(N(C)C(=O)CC)cc3C)nc3nc[nH]c23)C1 (stereo not drawn)	x	x	x	x	x	-0.2
COc1ccccc1CCNC(=O)c1nccnc1C(=O)O	x	-5.4	x	5.6	x	-0.2
Cc1cc(C)cc(NC(=O)N2CCN(Cc3ccc4c(c3)OCO4)CC2)c1	-7.2	2.9	x	4.0	4.9	-3.2
CC(=O)Nc1ccc(NC(=O)CCc2nc3sc4c(c3c(=O)[nH]2)CCCC4)cc1	x	8.1	x	-5.2	x	-6.0
CCN(CC)C(=O)Cn1c(C)c(/C=C/c2cc[n+](C)cc2)c2ccccc21	x	-214.8	x	-98.1	x	60.3*
C/C(=N/O)c1ccc2c(c1)OCCOCCOc1cc(/C(C)=N/O)ccc1OCCOCCO2	21.1	2.0	0.0	2.9	59.3*	0.8
O=C(O)c1cc(N=Nc2c(O)[nH]c3ccc([N+](=O)[O-])cc23)ccc1Cl	x	9.9	x	14.1	x	6.3
O=C(CN1C(=O)c2ccccc2C1=O)N1CCCCC1	99.2*	1.1	-2.0	8.1	19.9	6.1
COCCN1CCN(C(=O)C2CCC(=O)N(CCc3cccc(F)c3)C2)CC1 (stereo not drawn)	x	-7.8	x	-4.4	x	-0.9
CCOc1ccc(CN2CCC(n3nccc3NC(=O)c3ccccc3OC)CC2)cc1	x	6.0	x	7.0	x	1.6
O=C(OCCc1cc2ccccc2c(=O)o1)c1ccccc1C(F)(F)F	x	-2.8	x	5.1	x	-1.2
COc1ccc(-c2nc(-n3c(C)c(C(C)=O)c(C(C)=O)c3C)sc2C)cc1	98.4*	2.0	-2.0	3.9	11.9	-1.4

Screening data (PubChem BioAssay)
